Records with an inconclusive call do not appear. Calls of active or inactive are those of the source. Calls follow the shape of the dose curve; as a rule, active = well fitted inhibition curve with a large enough effect; inconclusive = small, poorly fitted or top-dose-only effect; inactive = flat fitted curve, though single readings scatter.

The source of these data is PubChem BioAssay (NCATS).

Common to all, as to test: qHTS profiling for inhibitors of Plasmodium falciparum proliferation (AID 504749); also: nearly all actives have a fitted effect of over 60% in size
Common to all, as to details: P. falciparum in erythrocytes, SYBR Green DNA, 72 h; series mostly up to 28.7 µM

In one test the test system is CP262. In outline:
(§1)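 SYBR Green fluorescence of parasite DNA, read after lysis and overnight dark incubation, measured growth over 72 h in erythrocyte culture at 0.3% parasitemia and 2.5% hematocrit. Data normalised to DMSO and 0.29 uM artemisinin, with plate-drift correction.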

The test system of the next test is CP265. In a few lines:
as §1

The subject of the next test is CP266. In outline:
as §1

The next test relates to CP268. In a few lines: as §1
The test system of the next test is CP269. In outline: as §1
In another test the test system is CP286. In a few lines: as §1
The subject of a further test is CP291. In a few lines: as §1
Another test concerns CP297. In outline: as §1
The subject of a further test is CP305. In outline:
as §1

The next test deals with CP315. In outline:
as §1

Another test has as its system CP325. In a few lines: as §1
For another test, the system named is CP329. In a few lines:
as §1

Another test relates to CP335. In outline:
as §1

A further test concerns DFO2036. In a few lines:
as §1

The next test concerns DIV14. In outline:
as §1

For a further test, the system named is DIV17. In a few lines: as §1
The next test has as its system DIV30. In outline: as §1
The subject of another test is Dd2. In outline:
as §1

The subject of the next test is ECU. In outline: as §1
The subject of the next test is CP260. In outline:
as §1
Potency is read from the fitted curve at half-maximal effect.

For the compound `CNC(C)C(O)c1ccc(O)cc1` (centres undefined), the Potency entry in the test with CP262, in the test on CP265, in the test on CP266, in the test on CP268, in the test with CP269 and with CP286 was “inactive” in each case. Besides, the Potency entry in the test on CP291, in the test with CP297, in the test on CP305, in the test with CP315, in the test on CP325 and in the test with CP329 was “inactive” in each case. Further, the Potency result in the test with CP335, in the test with DFO2036, in the test on DIV14, with DIV17, in the test on DIV30 and in the test with Dd2 was “inactive” in each case. Besides, the Potency entry with ECU is “inactive”.
Consider `F/C(COc1ccc2c(c1)[nH]c1ccccc12)=C1/CN2CCC1CC2`, for which the Potency with CP260 was 5.62 µM (active); in the test on CP265, 8.91 µM (active); in the test on CP286 it was 7.08 µM (active); in the test on DFO2036, 11.2 µM (active); with DIV14, 4.26 µM (active); in the test with DIV17 it was 6.75 µM (active). The Potency is 10.7 µM (active) with DIV30 and 5.62 µM (active) with Dd2. Also, the Potency entry in the test on CP262 and with CP325 was “inactive” in each case.
Regarding `c1ccc2cc(CC3=NCCN3)ccc2c1`, the Potency result in the test on CP260, in the test with CP262, in the test with CP265, in the test on CP268, with CP269 and in the test with CP286 was “inactive” each time. Further, the Potency result in the test with CP291, in the test on CP297, with CP305, with CP315, in the test on CP325 and in the test with CP329 was “inactive” in each case. For the same compound, the Potency result in the test on CP335, in the test with DFO2036, in the test with DIV17, with DIV30, with Dd2 and in the test on ECU was “inactive” throughout.
In the case of `CC12NC(Cc3ccccc31)c1ccccc12` (centres undefined), the Potency entry in the test on CP262, in the test with CP266, in the test with CP268, with CP305, with CP315 and in the test on CP325 was “inactive” in each case. The Potency result with DIV30 and with ECU was “inactive” each time. Further, the Potency in the test with CP265 was 8.91 µM (active); in the test on CP297, 6.01 µM (active); in the test on Dd2, 11.2 µM (active).
`Oc1cccc[c]1[Hg][Cl]`: the Potency in the test with CP260 was 5.62 µM (active); in the test on CP265, 10 µM (active); in the test on CP266, 9.53 µM (active); in the test with CP268, 7.57 µM (active); in the test with CP269, 4.26 µM (active); in the test with CP286 it was 7.94 µM (active). For the same compound, the Potency is 10.7 µM (active) in the test on CP291; 13.5 µM (active) with CP297; 6.01 µM (active) in the test on CP305; 12 µM (active) in the test on CP325; 9.53 µM (active) with CP329; 5.62 µM (active) in the test with DFO2036. The Potency was 4.78 µM (active) with DIV14; 5.36 µM (active) in the test on DIV17; 9.53 µM (active) in the test with DIV30; 2.51 µM (active) in the test on Dd2; 3.55 µM (active) in the test on ECU.
As for `CNC(=O)Oc1ccccc1C(=O)Nc1ccccc1`, the Potency result in the test with CP260, with CP265, in the test with CP266, in the test on CP268, in the test on CP269 and in the test on CP286 was “inactive” throughout. Besides, the Potency result in the test with CP291, with CP305, in the test with CP325, with CP329, with CP335 and in the test on DFO2036 was “inactive” each time. Moreover, the Potency with ECU is 11.2 µM (active).
On to `COC([CH2][Hg])CNC(=O)c1ccccc1OCC(=O)O` (centres undefined), for which the Potency result in the test with CP262, in the test with CP265, in the test with CP266, in the test with CP268, with CP269 and in the test with CP286 was “inactive” each time. The Potency entry in the test on CP291, in the test with CP297, with CP305, in the test on CP315, with CP325 and with CP329 was “inactive” in each case. In addition, the Potency entry in the test with CP335, in the test on DFO2036, in the test on DIV14, with DIV17, in the test with DIV30 and in the test with Dd2 was “inactive” in each case. In addition, the Potency entry in the test on ECU was “inactive”.
For the compound `O=P(O)(O)C(Cl)(Cl)P(=O)(O)O`, the Potency result with CP260, in the test with CP262, in the test on CP265, in the test with CP268, in the test on CP269 and with CP286 was “inactive” throughout. Further, the Potency entry in the test on CP291, with CP297, in the test with CP305, in the test with CP315, with CP325 and in the test with CP329 was “inactive” each time. For the same compound, the Potency entry in the test with CP335, in the test on DFO2036, in the test on DIV14, in the test on DIV17, in the test on DIV30 and in the test on Dd2 was “inactive” throughout. Moreover, in the test on ECU, the Potency result is “inactive”.
Turning to `CCOc1ccc2c3c1O[C@H]1[C@@H](O)C=C[C@H]4[C@@H](C2)N(C)CC[C@@]341`, the Potency entry in the test on CP260, in the test with CP265, in the test with CP266, with CP286, in the test on CP329 and in the test on CP335 was “inactive” throughout. Further, the Potency entry with DFO2036, in the test with Dd2 and with ECU was “inactive” each time. In addition, the Potency in the test on CP297 and in the test with DIV14 was 15.1 µM (active) each time.
For `O=c1c2ccccc2[se]n1-c1ccccc1`, the Potency entry with CP260, with CP262, with CP266, in the test with CP268, with CP269 and in the test with CP291 was “inactive” throughout. Moreover, the Potency result with CP297, in the test on CP305, with CP315, with CP325, in the test on CP329 and with DIV30 was “inactive” in each case.
For the compound `N#CC(C#N)=Cc1cc(O)c(O)c(O)c1`, the Potency in the test on CP260 is 6.31 µM (active); in the test on CP262, 15.1 µM (active); in the test with CP266, 16.9 µM (active); with CP269, 10.7 µM (active); in the test on CP286, 10 µM (active); in the test on CP297, 15.1 µM (active). Also, the Potency in the test on CP335 was 6.75 µM (active); in the test with DIV14, 13.5 µM (active); in the test on DIV17, 10.7 µM (active); in the test with Dd2, 6.31 µM (active). For the same compound, the Potency result in the test on ECU is “inactive”.
Turning to `CCN(CC)C(=O)/C(Cl)=C(\C)OP(=O)(OC)OC`, the Potency result in the test on CP260, in the test on CP262, with CP265, with CP286, with DFO2036 and with Dd2 was “inactive” each time. The Potency result in the test with ECU is “inactive”. Moreover, the Potency in the test with CP297 was 13.5 µM (active).
Turning to `CCCN1CCCC2Cc3[nH]ncc3CC21` (centres undefined), the Potency result with CP260, with CP265, in the test on CP286, with DFO2036, with Dd2 and with ECU was “inactive” in each case.
Consider `C[C@@H](Cc1ccccc1)NCCC(c1ccccc1)c1ccccc1`, for which the Potency result in the test on CP315, in the test with CP325, with CP329 and in the test on DFO2036 was “inactive” in each case. For the same compound, the figures for the Potency in the test with DIV14, in the test on DIV17 and with ECU were 3.22 µM (active), 2.56 µM (active) and 3.55 µM (active), respectively.
In the case of `CCC(C)(S(=O)(=O)CC)S(=O)(=O)CC`, the Potency result in the test with CP262, in the test on CP265, in the test on CP266, in the test on CP268, in the test with CP269 and in the test with CP286 was “inactive” in each case. Besides, the Potency entry in the test with CP291, in the test on CP297, in the test with CP305, with CP315, in the test on CP325 and in the test on CP329 was “inactive” each time. Also, the Potency entry with CP335, in the test with DFO2036, in the test on DIV14, in the test with DIV17, in the test with DIV30 and in the test with Dd2 was “inactive” in each case. The Potency entry in the test with ECU is “inactive”.
For `O=C1CN=C(c2ccccc2)c2cc(Cl)ccc2N1CC1CC1`, the Potency entry in the test with CP262, with CP265, in the test on CP266, in the test with CP268, with CP269 and with CP291 was “inactive” each time. For the same compound, the Potency result in the test with CP297, in the test on CP305, with CP315, in the test with CP325, in the test with CP329 and in the test with DFO2036 was “inactive” throughout. The Potency result in the test with DIV14, in the test on DIV30, with Dd2 and in the test with ECU was “inactive” each time.
For the compound `C=CCC1(C(C)CCC)C(=O)N=C(S)NC1=O` (centres undefined), the Potency entry with CP260, in the test with CP265, in the test with CP266, with CP286, with CP335 and with DFO2036 was “inactive” each time. For the same compound, the Potency entry in the test with Dd2 and in the test on ECU was “inactive” each time.
